# Source: PubChem (The Scripps Research Institute Molecular Screening Center)
# Fam108B counter – blocks mouse Fam108B hydrolase in RBBP9 counter-screen | recombinant Fam108B, FP-Rh probe fluorescence polarization | inhibition, % at 9.51 µM | 300,000 compounds, 0.33% hits | AID 1947;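 active = inhibition above the screen mean inhibition plus 3 SD, computed separately per campaign, cut at about 18% in these data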;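 note: inhibitors lower polarization as less probe binds the enzyme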
# LYPLA1 counter – LYPLA1 (human) inhibition in PME1 counter-screen; O75608; recombinant LYPLA1, FP-Rh probe fluorescence polarization; inhibition, % at 5.9 µM; 320,000 compounds, 0.16% hits;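 active = inhibition above the mean of all tested compounds plus 3 SD, set per campaign, cut at about 14% in these data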;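 note: inhibitors block serine hydrolase probe labeling of LYPLA1 so polarization falls; 0% = enzyme with DMSO and 100% = wells lacking LYPLA1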
# Target sequence (O75608 whole entry, looked up): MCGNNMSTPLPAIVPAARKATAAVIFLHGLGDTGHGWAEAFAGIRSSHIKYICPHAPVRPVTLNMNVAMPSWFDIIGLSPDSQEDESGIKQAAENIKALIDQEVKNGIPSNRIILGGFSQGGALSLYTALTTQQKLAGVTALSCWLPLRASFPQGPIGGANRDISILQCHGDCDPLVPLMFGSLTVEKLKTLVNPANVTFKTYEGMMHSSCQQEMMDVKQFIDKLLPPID
# LYPLA2 counter – LYPLA2 (human) inhibition in PME1 counter-screen | recombinant LYPLA2, FP-Rh probe fluorescence polarization | 320,000 compounds, 0.38% hits | AID 2177 | inhibition, % at 5.9 µM;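 active = inhibition above the screen-wide mean plus 3 SD, limit set per campaign, cut at about 26% in these data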;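 note: 0% = LYPLA2 with DMSO and 100% = wells lacking LYPLA2 enzyme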
# GSTO1 inh – blocks human GSTO1 in RBBP9 counter-screen | P78417 | recombinant GSTO1, activity-based probe fluorescence polarization | inhibition, % at 5.96 µM | 300,000 compounds, 1.1% hits | AID 1974;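 active = inhibition above the campaign mean inhibition plus 3 SD, cut at about 35% in these data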;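 note: 0% = GSTO1-1 with DMSO and 100% = wells lacking GSTO1-1 enzyme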
# PME-1 primary – blocks human protein phosphatase methylesterase 1 | recombinant PME-1, FP-Rh probe fluorescence polarization | inhibition, % at 5.9 µM | AID 2130 | 320,000 compounds, 0.53% hits | Q9Y570;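 active = inhibition above the campaign mean of all compounds plus 3 SD, cut at about 26% in these data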;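 note: competitive labeling of PME-1 active site by serine hydrolase directed probe; 0% = PME-1 with DMSO and 100% = wells lacking PME-1 enzyme; inhibitors block probe labeling so polarization falls and inhibition rises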
# Target sequence (Q9Y570 whole entry, looked up): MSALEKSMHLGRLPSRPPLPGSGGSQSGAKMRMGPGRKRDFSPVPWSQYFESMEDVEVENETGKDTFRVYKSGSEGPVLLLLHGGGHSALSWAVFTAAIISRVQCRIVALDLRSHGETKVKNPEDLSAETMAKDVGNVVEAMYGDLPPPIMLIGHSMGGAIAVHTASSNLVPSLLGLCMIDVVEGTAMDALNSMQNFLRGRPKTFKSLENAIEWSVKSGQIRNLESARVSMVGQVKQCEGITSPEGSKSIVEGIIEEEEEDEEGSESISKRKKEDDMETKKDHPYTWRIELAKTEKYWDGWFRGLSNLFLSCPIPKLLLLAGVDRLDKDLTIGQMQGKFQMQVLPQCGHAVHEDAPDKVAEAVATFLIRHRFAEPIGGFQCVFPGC
# PREPL inh – human PREPL enzyme inhibition. Q4J6C6. 320,000 compounds, 0.68% hits. inhibition, % at 5.96 µM. AID 2751. recombinant PREPL, fluorescence polarization activity-based probe;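 note: 0% = enzyme with DMSO and 100% = wells lacking enzyme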
# PREPL inh cf – human PREPL inhibition, confirmation. shares compounds with PREPL inh. recombinant PREPL, fluorescence polarization activity probe. inhibition, % at 5.96 µM. 2,000 compounds, 67% hits. AID 2803;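 note: 0% = protein with DMSO and 100% = wells lacking protein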
# Active calls of the source: *; · = no result shown. A selection: hits, their analogues and other compounds. The true share with any hit is near 1.9%. Cut-off read from the data, not from the text of the source, unless noted: active = inhibition above about 43%; inactive = the rest.
SMILES,Fam108B counter,LYPLA1 counter,LYPLA2 counter,GSTO1 inh,PME-1 primary,PREPL inh,PREPL inh cf
COc1ccc(C2C3=C(CC(C)(C)CC3=O)Nc3c2c(=O)[nH]c(=O)n3Cc2ccccc2)cc1OC (stereo not given),1,-6,-1,-7,-4,3,·
C=CCn1c(N)c(-c2nc3ccccc3n2C)sc1=S,-4,-3,-9,-1,-2,44*,36
COc1ccc(OC)c(Nc2nc(NCCCN(C)C)nc(N)c2[N+](=O)[O-])c1,1,2,1,2,-1,47*,38
CSCCC(NC(=O)c1ccccc1)C(=O)NCCc1ccc2c(c1)OCCO2 (stereo not given),·,0,4,·,-3,3,·
CCN(CC)c1ccc(-c2nn3c(-c4ccccc4OC)nnc3s2)cc1,5,7,11,2,28*,57*,39
CCN(CC(=O)NCc1cccs1)C(=O)c1ccc(-c2ccc(F)cc2)o1,·,·,·,·,·,13,·
c1ccc2c(c1)CCN(c1nc3cc4c(cc3s1)OCCO4)C2,0,-3,4,10,12,48*,38
O=C(COC(=O)CNC(=O)C1CCCCC1)Nc1ccccc1Cl,·,1,-3,·,-2,0,·
O=C(Nc1ccccc1)c1nn(-c2ccccc2)c(=O)cc1C(F)(F)F,5,-1,5,9,-1,8,·
O=C(O)c1ccc(N/N=C/c2ccc(-c3cccc(Cl)c3)o2)cc1,17,8,8,19,24,57*,55*
CC(C)=C(NC(=O)c1ccccc1)C(=O)Nc1cccc(C(=O)O)c1,2,7,12,-8,-1,5,·
COC(=O)N1C(=O)[C@@](CC(C)C)(c2ccccc2)N1C(=O)OC,4,0,-5,-1,1,12,·
C=CCn1c(SCC(=O)N2CCOCC2)nc2ccccc2c1=O,4,-1,-2,8,-1,-1,·
Cc1ccc(CNC(=O)N2CCN(c3ccc(C)cc3)CC2)cc1,0,1,1,14,-1,-1,·
O=C(COC(=O)CCc1c[nH]c2ccccc12)Nc1cc([N+](=O)[O-])ccc1Cl,5,1,8,4,3,46*,43
CC(Sc1ncccn1)C(=O)NNC(=O)c1cccc(Cl)c1 (stereo not given),·,·,·,·,·,13,·
Cc1cccc(OCC(=O)Nc2ccc(N3CCN(C(=O)c4ccccc4)CC3)cc2)c1,3,-1,2,-6,2,55*,58*
C[n+]1ccccc1/C=C/c1cc(Br)ccc1O,-1,1,-2,1,9,44*,30
N=C1/C(=C\c2ccc(OC(=O)c3ccccc3Cl)cc2)C(=O)N=C2SC(N3CCOCC3)=NN12,1,-7,5,9,5,53*,16
O=C1N[C@@H](c2ccccc2)COC(=O)[C@@H](Cc2ccc(F)cc2)C/C=C\C[C@H]1CC(=O)N(CCO)Cc1ccccc1,·,·,·,·,·,37,·
O=C(CN1CCN(c2ccc(O)cc2)CC1)Nc1cc([N+](=O)[O-])ccc1Cl,-2,-3,0,13,3,52*,53*
CCN(CC(=O)NC1CCS(=O)(=O)C1)C(=O)c1cc(OC)c(OC)c(OC)c1 (stereo not given),·,-3,4,·,1,2,·
COc1ccc(C2=Nn3c(nnc3-c3ccccc3F)SC2)cc1OCC1CC1,·,·,·,·,·,56*,-9
CCCC(=O)N1CCN(c2ccc(NC(=O)c3cc4ccccc4o3)cc2Cl)CC1,3,-6,3,-23,5,45*,36
Nc1cc([N+](=O)[O-])cc2oc(-c3ccccc3)cc12,4,0,-4,-15,5,53*,54*
SMILES,Fam108B counter,LYPLA1 counter,LYPLA2 counter,GSTO1 inh,PME-1 primary,PREPL inh,PREPL inh cf
COc1cc(NS(C)(=O)=O)ccc1Nc1c2ccccc2nc2ccccc12,0,2,0,-7,-33,17,·
CCCCc1ccc(C2C3=C(CC(C)(C)CC3=O)NC3=C2C(=O)c2ccccc23)cc1 (stereo not given),18,-12,-6,-10,22,12,·
CCc1cccc(CC)c1NC(=O)COC(=O)C1(C)CC1(Cl)Cl (stereo not given),2,-3,-3,6,6,16,·
Cc1ccc(Cl)cc1NC(=O)C[n+]1ccc(Cc2ccc([N+](=O)[O-])cc2)cc1,6,2,16,6,7,67*,6
CCO[C@H]1OC(C(=O)N2CCN(Cc3ccc4c(c3)OCO4)CC2)=C[C@@H](c2ccc3c(c2)OCO3)[C@@H]1CCCO,3,-1,7,6,5,49*,43
CCCCn1nc(C(=O)Nc2cc(C(F)(F)F)ccc2N2CCOCC2)ccc1=O,·,-1,4,·,-6,12,·
C=CCn1c(N2CCN(c3ccc(OC)cc3)CC2)nc2c1c(=O)[nH]c(=O)n2C,7,4,4,0,0,49*,38
Nc1[nH]n(-c2ccccc2)c(=O)c1N=Nc1ccccc1,10,2,3,13,24,41,·
Nc1[nH]nc2c1NN(c1ccc(Cl)cc1Cl)N2,8,9,8,6,10,43*,13
CCn1c2ccccc2c2cc(CNCc3ccc(OC)cc3OC)ccc21,2,5,-1,6,-3,49*,51*
COc1ccc(C2CC(=O)Oc3c(C(CCN4CCCCC4)c4ccc(N(C)C)cc4)c(OC)cc(OC)c32)cc1 (stereo not given),3,-2,7,2,6,47*,51*
CC#CCN(Cc1ccco1)C(=O)c1ccc(OC2CCN(Cc3ccccn3)CC2)cc1,4,2,11,-1,4,49*,13
CC(=O)c1c(C)oc2ccc(N(C(C)=O)S(=O)(=O)c3ccc(Cl)c([N+](=O)[O-])c3)cc12,-2,1,-2,22,0,10,·
CCOc1cc(/C=N/N=C2/NC(=O)C(CC(=O)O)S2)ccc1OCc1ccc(Cl)cc1Cl (stereo not given),-4,-5,-2,0,5,49*,64*
Cc1ccc(C2(C)NC(=O)N(CC(=O)N(c3ccccc3)C3CCS(=O)(=O)C3)C2=O)cc1 (stereo not given),·,·,·,·,·,51*,42
COc1ccc(CCNC(=O)c2cc3c(=O)n4cccc(C)c4nc3n(CCCN3CCOCC3)c2=N)cc1,3,-1,2,1,-1,53*,56*
CC1=CC(C)(C)Nc2ccc(OC(=O)CCN3C(=O)c4ccccc4C3=O)cc21,3,0,4,6,8,79*,78*
CN(C)S(=O)(=O)c1cccc(-c2csc(=Nc3ccccc3)n2CCCN2CCOCC2)c1,-3,0,0,-6,15,56*,55*
CCOc1ccccc1NC(=O)C1CCCN1S(=O)(=O)c1ccccc1C(F)(F)F (stereo not given),·,-1,4,·,1,2,·
COc1ccc2cc(-c3cc(C(=O)OCC(=O)NC4CCS(=O)(=O)C4)c4ccccc4n3)ccc2c1 (stereo not given),-4,-4,-2,-9,-11,46*,37
